From the supplement of paper PMC6555819

Assays:
Experiment in all cases: PBM binding z-score (relative to random genomic background probes); higher = stronger binding; sequences stand for … in GC…GCGATTGACAGCGTAGAATGAAGG
[1] = system: FXR:RXRa (NR concentration 270 nM, RXRa partner concentration 90 nM)
Procedure, shortened: (§1)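 Binding buffer was PBS pH 7.4 with 2% milk, 0.02% Triton X-100, 1 mM DTT, 0.2 mg/mL BSA and 0.4 mg/ml salmon testes DNA. In it, ligand-free nuclear receptor dimers were incubated 1 h on custom Agilent 4×180K protein-binding microarrays carrying double-stranded probes. Antibodies against each partner (one per run) detected binding, and z-scores were calculated against random background probes after regression normalization of scanned fluorescence.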

[2] = system: LXRa:RXRa (NR concentration 270 nM, RXRa partner concentration 90 nM)
Procedure, shortened: as §1

[3] = system: LXRa homodimer (NR concentration 270 nM)
Procedure, shortened: as §1

[4] = system: LXRb:RXRa (NR concentration 270 nM, RXRa partner concentration 90 nM)
Procedure, shortened: as §1

[5] = system: LXRb homodimer (NR concentration 270 nM)
Procedure, shortened: as §1

[6] = system: PPARa:RXRa (NR concentration 270 nM, RXRa partner concentration 90 nM)
Procedure, shortened: as §1

[7] = system: PPARg:RXRa (NR concentration 180 nM, RXRa partner concentration 90 nM)
Procedure, shortened: as §1

[8] = system: PPARg:RXRa 270nM:90nM, anti-RXR (NR concentration 270 nM, RXRa partner concentration 90 nM)
Procedure, shortened: as §1

[9] = system: PPARg:RXRa 30nM:10nM, anti-RXR (NR concentration 30 nM, RXRa partner concentration 10 nM)
Procedure, shortened: as §1

[10] = system: PPARg:RXRa 90nM:30nM, anti-RXR (NR concentration 90 nM, RXRa partner concentration 30 nM)
Procedure, shortened: as §1

[11] = system: PPARg:RXRa DBDmut IVT, anti-RXR (DBD mutation: RXRa K156A/R161A, NR concentration 270 nM, RXRa partner concentration 90 nM)
Procedure, shortened: as §1

[12] = system: PPARg:RXRa IVT, anti-PPARg (NR concentration 270 nM, RXRa partner concentration 90 nM)
Procedure, shortened: as §1

[13] = system: PPARg DBDmut:RXRa IVT, anti-PPARg (DBD mutation: PPARg1 K132A/R137A, NR concentration 270 nM, RXRa partner concentration 90 nM)
Procedure, shortened: as §1

[14] = system: PPARg DBDmut IVT, anti-PPARg (DBD mutation: PPARg1 K132A/R137A, NR concentration 270 nM)
Procedure, shortened: as §1

[15] = system: PPARg homodimer (NR concentration 180 nM)
Procedure, shortened: as §1

[16] = system: PXR:RXRa (NR concentration 270 nM, RXRa partner concentration 90 nM)
Procedure, shortened: as §1

[17] = system: PXR homodimer (NR concentration 270 nM)
Procedure, shortened: as §1

[18] = system: RARa:RXR (NR concentration 270 nM, RXRa partner concentration 90 nM)
Procedure, shortened: as §1

[19] = system: RARa homodimer (NR concentration 270 nM)
Procedure, shortened: as §1

[20] = system: RARb:RXRa (NR concentration 270 nM, RXRa partner concentration 90 nM)
Procedure, shortened: as §1

Row | Sequence | PBM binding z-score [1] | PBM binding z-score [2] | PBM binding z-score [3] | PBM binding z-score [4] | PBM binding z-score [5] | PBM binding z-score [6] | PBM binding z-score [7] | PBM binding z-score [8] | PBM binding z-score [9] | PBM binding z-score [10] | PBM binding z-score [11] | PBM binding z-score [12] | PBM binding z-score [13] | PBM binding z-score [14] | PBM binding z-score [15] | PBM binding z-score [16] | PBM binding z-score [17] | PBM binding z-score [18] | PBM binding z-score [19] | PBM binding z-score [20]
1 | CCTACTGGGCCATCAAGTCATTGATATCAACGTT | -0.198 | -0.233 | -0.0812 | 0.373 | -0.319 | 1.02 | 0.723 | 1.67 | 0.283 | 0.805 | 3.82 | 3.91 | -0.107 | 0.228 | 0.653 | -0.138 | -0.334 | 0.32 | 0.00429 | 0.23
2 | TCTCGGAGGACACGAAAGGTCAGGGCTCGACATC | 3.31 | 3.84 | 3.08 | 3.5 | 0.0689 | 3.95 | 1.6 | 2.91 | 2.57 | 2.76 | 1.91 | 1.97 | 0.171 | -0.651 | 2.95 | 4.44 | 0.147 | 4.93 | 0.454 | 4.4
3 | TTACCAAGGTGAGCTGAGGTCGTTTATCCAACTC | 2.17 | 1.37 | -0.142 | 0.978 | -0.227 | 1.61 | -0.0022 | 0.829 | -0.0958 | 0.644 | 0.956 | 1.9 | -0.2 | -0.389 | -0.278 | 4.87 | 0.621 | 1.58 | -1.08 | 1.53
4 | CGTCCAAGGTCAAAGAGGTCAGTGAATGCCGAGT | 7.54 | 6.09 | 4.44 | 5.48 | 1.51 | 5.88 | 5.22 | 5.89 | 2.41 | 4.63 | 3.99 | 4.53 | 0.213 | -0.987 | 5.13 | 6.71 | 12.7 | 6.05 | 1.8 | 5.48
5 | GCTAGTTAGTCAGTAAAAGGTCACACACCGGTCG | 3.12 | 4.12 | 4.46 | 3.91 | 0.32 | 4.56 | 3.96 | 5.48 | 3.89 | 5.04 | 0.245 | 2.45 | 0.12 | 0.0734 | 3.34 | 4.72 | 0.761 | 4.98 | 2.21 | 3.96
6 | GGAACGAGGGCAAGTTGCTAGCAGAGTTTGATGG | 0.687 | 0.359 | -0.44 | 0.0629 | -0.392 | 1.48 | 0.841 | 1.04 | -0.453 | 0.0808 | 3.85 | 2.46 | -0.00966 | -0.739 | -0.336 | 0.59 | 0.303 | 0.0596 | -0.257 | 2.52
7 | ATCTCTAGGTAGAGATAGTTCAGTGAATGCAAAT | -0.234 | -0.0128 | 0.0165 | -0.111 | 0.0975 | 0.178 | 0.258 | 0.0156 | 0.0243 | 0.104 | -0.289 | 0.0847 | 0.624 | 0.987 | 0.293 | 0.338 | 0.253 | 0.641 | 0.194 | 0.242
